From PubChem
Hits are enriched below; roughly 3.7% of the tested compounds scored in any of these assays.
Nrf2 activator: activates Nrf2 signaling; AREc32 ARE-luciferase reporter (MCF7-derived line), luminescence, 24 h; Potency, µM (top dose mostly 46.1 µM), for inactives: at the top dose activation, actives largely listed as activators; actives 0.31% (n = 410,000); AID 624171; also: % of control where 0% means no effect; nearly all actives have a fitted effect of over 65% in size
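Reporter line AREc32 (ARE-Fluc), seeded overnight in OPTI-MEM with 5% FBS; compound pin-transferred, 24 hr at 37 deg C, 5% CO2; luminescent read-out.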
Nrf2 inh: blocks Nrf2 signaling; A549 ARE-Fluc reporter, luciferase luminescence, 18-24 h; AID 504444; Potency, µM (doses to about 46 µM), for the others: at the highest dose activity change, negative = inhibition, usual class: inhibitors; actives 2.1% (n = 360,000); also: % is scaled to controls: 0 for no effect and ±100 for the full control effect; nearly all actives have a fitted effect of over 60% in size
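In this cell-based qHTS, ARE-driven firefly luciferase in A549 cells reports Nrf2 activity; the luminescent signal after BugLite lysis is the measured value, with a prior CellTiter-Fluor read for cell health.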
A549 tox: counter-screen for Nrf2 inhibitors: cytotoxicity in A549 cells | A549 ARE-Fluc cells, CellTiter-Fluor viability, 18-24 h | Potency, µM (top dose mostly 46 µM), without a hit: at the top dose activity change, negative = cytotoxicity, actives largely listed as inhibitors | actives 0.16% (n = 390,000); also: % is scaled to controls: 0 for no effect and ±100 for the full control effect
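Cytotoxicity counterscreen: CellTiter-Fluor fluorescence was measured in A549 ARE_Fluc cells after 18-24 h of compound exposure in a concentration series. The subsequent BugLite luminescent read reports ARE-luciferase activity.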
ELG1 DNA repair: ELG1-dependent DNA repair inhibition; actives 2.3% (n = 330,000); Potency, µM (top dose mostly 46.1 µM), inactives show at the highest dose activity change, negative = inhibition, usual class: inhibitors; HEK293T ELG1-luciferase reporter, luminescence, 16 h; DNA damage induced by 5-fluorouridine; also: % is scaled to controls: 0 for no effect and ±100 for the full control effect; nearly all actives have a fitted effect of over 55% in size
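HEK293T cells expressing luciferase-tagged ELG1 (2,000/well) received 5-Fluorouridine plus compound or DMSO for 16 hr at 37 °C. Luciferase was read by ONE-Glo luminescence after 30 min at room temperature.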
Starred values were filed as active, the others as inactive; ? = inconclusive; . = no result given; [ ] = dose if it differs, or a comment. Calls follow the shape of the dose curve; as a rule, active = well fitted curve in the direction sought with a large enough effect; inconclusive = small, poorly fitted or top-dose-only effect, or another doubt; inactive = no such curve, though single readings can be large; an effect the other way counts as inactive or inconclusive. Potency is read from the fitted curve at half-maximal effect.

SMILES	Nrf2 activator	Nrf2 inh	A549 tox	ELG1 DNA repair
Cc1cccc(N2CCN(c3ccc(C(=O)O)cc3NC(=O)c3cccc(Cl)c3)CC2C)c1 (configuration not stated)	6%	-9%	9%	.
CCCn1c(SCC(=O)c2ccc3c(c2)OCCO3)n[nH]c1=O	-1%	3%	-3%	-5%
Cc1ccc(C(O)(C(=O)NN(C(=O)c2ccccc2)c2ccccc2)c2ccc(C)cc2)cc1	0%	15%	-4%	-27%
CCc1ccc2[nH]c(=O)c(CN(Cc3ccccc3OC)Cc3nnnn3Cc3ccco3)cc2c1	5%	?	?	10µM*
c1ccc(-c2csc(Nc3nc(N4CCOCC4)nc(N4CCOCC4)n3)n2)cc1	0%	?	-4%	5.8µM*
Cc1ccccc1NC(=O)c1cc(C(=O)c2cc(Cl)ccc2O)cn(-c2ccccc2C)c1=O	0%[9.22 µM]	-18%	-12%	21µM*
CCOc1ccc(S(=O)(=O)N(C)c2ccc(OCC(=O)NCC3CCCCC3)cc2)cc1	0%	?	?	26µM*
Cc1ccc(C)c(N2CCN(C(=O)c3cnn(C(C)(C)C)c3C3CCN(C(=O)OC(C)(C)C)CC3)CC2)c1	0%	21µM*	-26%	.
Cc1cc(C)cc(OCC(=O)OCC(=O)NC2CCCCCCC2)c1	0%	10%	0%	9%
COC(=O)c1cc(S(=O)(=O)N2CCN(c3ccc([N+](=O)[O-])cc3)CC2)c[nH]1	7%	8%	8%	16µM*
O=C(NCCc1c[nH]c2ccccc12)C(=O)NCC1OCCCN1S(=O)(=O)c1ccccc1 (configuration not stated)	-1%[9.22 µM]	-11%	1%	?
O=C(CSc1ncccn1)NC1CCCC1	0%	.	.	.
O=C(O)c1cc(-c2cccnc2)nc2ccc(Br)cc12	0%	13%	1%	-6%
COc1ccc(S(=O)(=O)N2CCOCC2)cc1NC(=O)c1ccc(S(=O)(=O)N2CCCCC2)cc1	0%	-16%	-10%	.
CCOC(=O)C1CCN(c2cc3c(cc2NC(=O)c2ccccc2)n(C)c(=O)n3C)CC1	3%	11%	6%	?
CN(C)C=Nc1ccc([N+](=O)[O-])c2ccccc12	0%	.	.	.
Cc1ccc(-c2csc(NC(=O)c3cccc(C)c3)c2C(=O)O)cc1	-1%	7.3µM*	-18%	.
O=C/C(=C\Nc1ccccn1)c1nc2ccccc2o1	13µM*	?	6%	11%
COc1ccc(CCNC(=O)CCCn2c(=O)c3cccn3c3cccnc32)c(OC)c1OC	0%	?	0%	13µM*
O=c1c(Cl)c(Cl)cnn1-c1ccccc1	?	?	?	18µM*
COc1ccccc1NS(=O)(=O)c1ccc2oc(SCc3ccc(F)cc3)nc2c1	3%	23µM*	-17%	13%
COc1cccc(/C=N/n2c(-c3ccco3)nc3ccccc3c2=O)c1OC	0%	-5%	0%	5.2µM*
Cc1ccc(CC(=O)N2CCN(c3ccc([N+](=O)[O-])cc3)CC2)cc1	2%	21µM*	?	-22%
CC(=O)Nc1ccc2c(c1)nc1n2CCN(C2CCCCC2)C1	0%	?	0%	?
O=C(Nc1ccc(F)cc1)c1ccc(-n2cncn2)c([N+](=O)[O-])c1	3%	23µM*	-6%	?
SMILES	Nrf2 activator	Nrf2 inh	A549 tox	ELG1 DNA repair
Cc1cccc(C(=O)Nc2ccc(C(=O)N/N=C/c3cccnc3)cc2)c1	0%	?	-9%	-1%
CC(C)C(=O)N1CCN(c2nc(-c3ccc(Cl)cc3)cs2)CC1	4%	?	-3%	5%
CCc1ccc2c(c1)c1nnc(NN)nc1n2CC	0%	-24%	-21%	16µM*
CC(=O)Nc1ccc(OC2=NS(=O)(=O)c3ccccc32)cc1	.	?	-3%	.
CCC(C)Sc1ccc(-c2nc3cc(C)ccn3c2NC2CCCCC2)cc1 (configuration not stated)	1%	-24%	?	4%
O=C(C1CCCN(S(=O)(=O)c2ccc(Br)s2)C1)N1CCN(c2ccc(F)cc2)CC1 (configuration not stated)	1%	?	-2%	.
CCCn1c(N)c(C(=O)CSc2nc3ncc(Cl)cc3[nH]2)c(=O)n(C)c1=O	0%	4%	2%	4%
O=C(N/N=C/c1cccc(Oc2ccc([N+](=O)[O-])cc2[N+](=O)[O-])c1)c1cncc(Br)c1	?	13µM*	?	15%
Cc1noc(C)c1S(=O)(=O)N(C)C[C@H]1Oc2c(NC(=O)Nc3ccccc3)cccc2C(=O)N([C@H](C)CO)C[C@@H]1C	2%	8%	-4%	12%
COc1cccc(C2c3c(ncn(-c4ccc(C(C)(C)C)cc4)c3=N)Oc3ccc4ccccc4c32)c1 (configuration not stated)	.	?	-6%	.
CCCN(CCC)Cc1c(C(=O)N/N=C/c2ccc(Br)cc2)nnn1-c1nonc1N	-1%	16µM*	?	-13%
Cc1ccc(CCNC(=O)c2cc3c(s2)-c2ccccc2OC3)cc1	0%	18µM*	?	.
Clc1ccc(-c2cn(-c3ccc(Cl)cc3)c3[n+]2CCCCC3)cc1	0%	-7%	4%	?
O=C1C(Nc2ccccc2)=C/C(=N/S(=O)(=O)c2cccs2)c2ccccc21	-2%	8.2µM*	15µM*	6.5µM*
N#Cc1c(C(F)(F)F)cc(-c2cccs2)nc1SCc1ccc(F)cc1	3%	11%	5%	.
CCCCNc1c(CCc2ccccc2)nc2nc(C)cc(C)n12	10%	.	.	.
O=[N+]([O-])c1ccc(N/N=C/c2c[nH]c3ccccc23)cc1	26%	4%	-27%	?
CC(C)c1ccc(N(C(=O)c2snc(C(N)=O)c2N)C(C(=O)NCC2CCCO2)c2ccc(N(C)C)cc2)cc1 (configuration not stated)	0%	18µM*	?	?
CC[n+]1c(/C=C/c2ccc(OC)c(OC)c2)ccc2ccccc21	4%	?	-19%	?
COc1ccc(CCNC(=O)Cn2c(=O)nc(-c3ccccc3)c3cc(Cl)ccc32)cc1OC	0%	.	?	.
Cn1nc(C(=O)Nc2cccc(Cl)c2)cc1C(=O)Nc1cccc(Cl)c1	0%	13µM*	?	-20%
Cc1cc(C)c(C)c(S(=O)(=O)NCc2ccncc2)c1C	0%	13µM*	-18%	2.9µM*
O=C(COC(=O)/C=C/c1ccco1)Nc1ccc(F)cc1Cl	3.2µM*	22%	1%	5%
O=C(NCCc1c[nH]c2ccccc12)C(=O)NCC1OCCN1S(=O)(=O)c1ccc(Cl)cc1 (configuration not stated)	-1%	23µM*	-12%	13µM*
